This note sets out measurements from PubChem BioAssay (NCI).

Among the test systems are NCI-H23 lung; NCI-H226 lung; NCI-H322M lung; HOP-62 NSCLC; NCI-H460 lung; HOP-92 NSCLC; NCI-H522 lung; A549/ATCC NSCLC; 786-0 renal; COLO 205 colon; DU-145 prostate; K-562 leukemia; MALME-3M melanoma; MDA-MB-231 breast; RXF 393 renal; SF-268 CNS; SF-295 CNS; SF-539 CNS; UACC-257 melanoma.
Holding throughout (assay): NCI-60 one-dose screen, 48 h (100 = growth as untreated, 0 = no growth, -100 = all killed)
Common to all, as to conditions: 10 µM unless noted

About 83,000 compounds went through this panel and 20% of them were active in at least one assay; those are over-represented in the sample as a whole.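 Treatment: one concentration, 48 hours, 96-well format. Scoring: percent growth, with anything below 10 considered active.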 A number with no mark means an inactive call. The source made the active and inactive calls.

In the case of `COc1ccc(/C=C2\c3cc(OC)c(OC)c(OC)c3CC[C@@H]2O)cc1F`, the growth was 37.3% in the assay with NCI-H23 lung; 58.1% in the assay with NCI-H226 lung; 66.3% in the assay with NCI-H322M lung; 32.6% with HOP-62 NSCLC; 13.8% in the assay on NCI-H460 lung; 38.2% with HOP-92 NSCLC. Also, the growth with NCI-H522 lung was -32.5% (active); in the assay with A549/ATCC NSCLC, 16.7%; in the assay with 786-0 renal, 34.7%; in the assay on COLO 205 colon it was 2.26% (active); with DU-145 prostate, 19.5%; with K-562 leukemia, 13.4%. The growth in the assay with MALME-3M melanoma was 70.2%; with MDA-MB-231 breast, 28.8%; with RXF 393 renal it was 8.31% (active); in the assay on SF-268 CNS it was 53.9%; in the assay with SF-295 CNS, 17%; in the assay with SF-539 CNS, 1.44% (active). Further, in the assay on UACC-257 melanoma, the growth is 39%.
In the case of `C#COc1cccc(Nc2ncnc3cc(NC(=O)[C@H](C)Cl)ccc23)c1`, the growth with NCI-H23 lung is 18.5% [6.25 µM]; in the assay with NCI-H226 lung, 41.7% [6.25 µM]; in the assay on NCI-H322M lung it was 30% [6.25 µM]; with HOP-62 NSCLC it was 7.33% [6.25 µM] (active); in the assay with NCI-H460 lung it was 3.29% [6.25 µM] (active); in the assay on HOP-92 NSCLC, 81.5% [6.25 µM]. For the same compound, the growth is -46.2% [6.25 µM] (active) with NCI-H522 lung; 2.95% [6.25 µM] (active) with A549/ATCC NSCLC; 14.2% [6.25 µM] with 786-0 renal; 12.2% [6.25 µM] in the assay with COLO 205 colon; 20.3% [6.25 µM] with DU-145 prostate; 99.7% [6.25 µM] with K-562 leukemia. Moreover, the growth in the assay with MALME-3M melanoma was 37.5% [6.25 µM]; in the assay on MDA-MB-231 breast, 19.1% [6.25 µM]; with RXF 393 renal it was 15.5% [6.25 µM]; in the assay with SF-268 CNS it was 27.7% [6.25 µM]; in the assay on SF-295 CNS, 1.61% [6.25 µM] (active); in the assay on SF-539 CNS, 0.539% [6.25 µM] (active). Further, the growth in the assay with UACC-257 melanoma was 21.2% [6.25 µM].
With `COc1cc(/C=N/NC(=O)c2ccc(-n3cc(-c4ccccc4)nn3)cc2)cc(OC)c1OC`, the growth in the assay with NCI-H23 lung is 59.1%; in the assay on NCI-H226 lung, 32.5%; in the assay with NCI-H322M lung it was 60.6%; in the assay on HOP-62 NSCLC it was 71.7%; in the assay on NCI-H460 lung it was 41.5%; in the assay on HOP-92 NSCLC it was 86.9%. In addition, the growth in the assay on NCI-H522 lung was 68.3%; with A549/ATCC NSCLC, 81.2%; in the assay on 786-0 renal, 93.8%; with COLO 205 colon, 56.7%; in the assay with DU-145 prostate, 56.9%; in the assay on K-562 leukemia, 60.6%. Also, the growth in the assay with MALME-3M melanoma is -1.82% (active); in the assay on MDA-MB-231 breast, 78.2%; with RXF 393 renal it was 68.7%; in the assay with SF-268 CNS, 57.9%; with SF-295 CNS, 88%; in the assay on SF-539 CNS it was 53.2%. Besides, in the assay with UACC-257 melanoma, the growth is 53.9%.
For the compound `CCn1cc(C(=O)N/N=C/c2cccc(F)c2)c(=O)c2cc(F)c(N3CCNC(C)C3)c(F)c21` (configuration not stated), the growth is 76.2% with NCI-H23 lung; 97.1% in the assay with NCI-H226 lung; 83.4% with NCI-H322M lung; 86.5% with HOP-62 NSCLC; -79% (active) with NCI-H460 lung; 51.2% in the assay on HOP-92 NSCLC. The growth with NCI-H522 lung is -29.8% (active); in the assay on A549/ATCC NSCLC it was -66.6% (active); with 786-0 renal, -39.7% (active); with COLO 205 colon, 17.5%; in the assay with DU-145 prostate, -87.5% (active); in the assay with K-562 leukemia it was -52.1% (active). Also, the growth in the assay with MALME-3M melanoma is -67.4% (active); in the assay on MDA-MB-231 breast it was -49.6% (active); in the assay with RXF 393 renal, -21.6% (active); in the assay with SF-268 CNS, 39.4%; with SF-295 CNS, 75.7%; in the assay on SF-539 CNS it was -4.61% (active). For the same compound, the growth in the assay with UACC-257 melanoma was 89%.
As to `N#Cc1c(-c2ccccc2)cc(-c2ccccc2)n(CCCCC(=O)NO)c1=O`, the growth in the assay on NCI-H23 lung is 25.8%; in the assay on NCI-H226 lung, 9.98% (active); in the assay on NCI-H322M lung, 92.2%; with HOP-62 NSCLC it was 21.1%; with NCI-H460 lung, 73%; in the assay with HOP-92 NSCLC, 15.7%. The growth in the assay with NCI-H522 lung is 19.3%; in the assay on A549/ATCC NSCLC, 41.7%; in the assay on 786-0 renal it was 7% (active); with COLO 205 colon, 43.3%; in the assay with DU-145 prostate, 20.2%; in the assay on K-562 leukemia, 6.77% (active). Moreover, the growth is 11.5% in the assay with MALME-3M melanoma; 25.6% in the assay with MDA-MB-231 breast; -16.5% (active) with RXF 393 renal; 43% in the assay on SF-268 CNS; 1.64% (active) in the assay on SF-295 CNS; 24.3% in the assay on SF-539 CNS. Moreover, the growth in the assay on UACC-257 melanoma is 35.8%.
With `O=c1cc(CP(=O)(O)O)c2cc(O)c(-c3ccccc3)cc2o1`, the growth with NCI-H23 lung is 101%; with NCI-H226 lung it was 101%; in the assay with NCI-H322M lung, 101%; with HOP-62 NSCLC it was 103%; in the assay with NCI-H460 lung, 104%; with HOP-92 NSCLC, 95.7%. Further, the growth is 94.7% with NCI-H522 lung; 106% with A549/ATCC NSCLC; 104% in the assay with 786-0 renal; 108% with COLO 205 colon; 105% with DU-145 prostate; 105% in the assay with K-562 leukemia. Further, the growth with MALME-3M melanoma was 103%; in the assay on MDA-MB-231 breast, 111%; in the assay on RXF 393 renal, 105%; with SF-268 CNS, 99%; in the assay with SF-295 CNS, 101%; with SF-539 CNS, 104%. In addition, the growth in the assay with UACC-257 melanoma was 101%.
`Cn1cc(-c2csc(-c3cn(CCCN4CCOCC4)c4ccc(F)cc34)n2)c2cccnc21`: the growth was 63.7% in the assay on NCI-H23 lung; 51.9% in the assay on NCI-H226 lung; 79% in the assay with NCI-H322M lung; 71.7% in the assay with HOP-62 NSCLC; 41% in the assay with NCI-H460 lung; 40.8% in the assay on HOP-92 NSCLC. The growth with NCI-H522 lung is 49.5%; in the assay on A549/ATCC NSCLC, 66.1%; in the assay with 786-0 renal it was 57.4%; in the assay with COLO 205 colon it was 51.3%; in the assay on DU-145 prostate it was 80.3%; in the assay on K-562 leukemia, 0.484% (active). In addition, the growth was 87.4% in the assay with MALME-3M melanoma; 25.1% in the assay with MDA-MB-231 breast; 36.1% in the assay on RXF 393 renal; 66.6% in the assay on SF-268 CNS; 11.2% in the assay on SF-295 CNS; 57.6% in the assay with SF-539 CNS. Moreover, in the assay with UACC-257 melanoma, the growth was 78.5%.
For the compound `CC1(/C=C/c2ccc(-c3ccccc3)cc2)CCn2cnc3ncnc(c32)N1O` (configuration not stated), the growth in the assay on NCI-H23 lung is 13%; with NCI-H226 lung it was 17%; in the assay on NCI-H322M lung, 26.9%; in the assay on HOP-62 NSCLC it was 19.6%; with NCI-H460 lung, 3.93% (active); with HOP-92 NSCLC, 52.3%. Also, the growth is 26% in the assay on NCI-H522 lung; 15.6% with A549/ATCC NSCLC; 1.88% (active) in the assay with 786-0 renal; 28% in the assay on COLO 205 colon; 21.4% in the assay on DU-145 prostate; 14.9% in the assay on K-562 leukemia. Further, the growth was 23.3% with MALME-3M melanoma; 53.9% with MDA-MB-231 breast; 5.19% (active) in the assay with RXF 393 renal; 16.6% in the assay with SF-268 CNS; 13.3% in the assay on SF-295 CNS; 1.19% (active) in the assay on SF-539 CNS. Also, the growth in the assay with UACC-257 melanoma is 10.7%.
